Measurements taken from PubChem BioAssay AID778 (Sanford-Burnham Center for Chemical Genomics, 2007).
Hit rate of the full screen: of about 96,000 compounds, about 20,000 (21%) were called active. These entries were drawn from the full list. Values without a mark were called inactive.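 The calls were made as follows: active = CYP2C19 inhibition above a set limit at 5 µM in the primary screen (cut at about 50% in these data); inactive = the rest.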

Each compound was assayed against Cytochrome P450 2C19 (Homo sapiens) (UniProt P33261) (assay: blockers of cytochrome P450 2C19 activity – biochemical, luminescence, ADME assay, primary screen (AID 778;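 also: plate controls were negative control wells for no effect and 2.5 mM tranylcypromine positive control for full effect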)). Conditions: CYP2C19 Supersomes, luciferin-H EGE luminescence, 30 min; at 5 µM; active compounds read high.
Sequence of Cytochrome P450 2C19 (Homo sapiens) (P33261 whole entry, looked up): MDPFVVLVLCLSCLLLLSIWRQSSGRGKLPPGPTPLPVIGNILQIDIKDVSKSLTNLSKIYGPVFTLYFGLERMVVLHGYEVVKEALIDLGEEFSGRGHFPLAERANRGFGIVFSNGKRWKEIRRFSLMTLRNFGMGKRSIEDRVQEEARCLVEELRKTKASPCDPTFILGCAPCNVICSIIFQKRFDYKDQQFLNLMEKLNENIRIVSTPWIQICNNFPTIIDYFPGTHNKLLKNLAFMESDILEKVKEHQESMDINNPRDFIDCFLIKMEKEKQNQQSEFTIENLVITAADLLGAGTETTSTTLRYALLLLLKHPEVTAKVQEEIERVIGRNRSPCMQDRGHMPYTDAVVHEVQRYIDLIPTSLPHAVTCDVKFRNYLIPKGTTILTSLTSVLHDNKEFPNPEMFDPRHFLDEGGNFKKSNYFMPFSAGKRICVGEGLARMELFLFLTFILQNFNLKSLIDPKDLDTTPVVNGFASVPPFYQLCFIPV

Row | Compound | inhibition
1 | O=S(=O)(NC1CCCCC1)c1ccc(F)c2ccccc12 | 26.5%
2 | Cc1ccc(Oc2ccc(N)cc2)cc1 | 87.9% (active)
3 | COc1ccc(C(=O)NCc2cn3ccccc3n2)cc1 | 1.2%
4 | Cc1ccc(C(=O)N2CCN(C(=O)N3CCOCC3)CC2)cc1 | 7.4%
5 | CC(Sc1sc(=S)sc1SC(C)C(=O)O)C(=O)O (stereo unspecified) | -1.4%
6 | Cc1nc(-c2ccccc2)sc1-c1nc(-c2ccccc2)ncc1S(=O)(=O)c1ccccc1 | 5.1%
7 | Cc1n[nH]c(C)c1S(=O)(=O)N1CCCC(C(=O)NCC2COc3ccccc3O2)C1 (stereo unspecified) | 15.3%
8 | CN(C(=O)C1CCOC1)c1nnc(-c2cccnc2)s1 (stereo unspecified) | 5.3%
9 | CC(=O)Cc1nsc(NC(=O)c2csc3c2CCCC3)n1 | 42.6%
10 | Cc1nn(CCOc2ccccc2)c(=O)n1-c1ccccc1F | 53.1% (active)
11 | CC1=NN(Cc2ccccc2)C(=O)/C1=C/c1ccc(N(C)C)cc1 | 10.1%
12 | Cc1ccc(-n2nc3c(c2NC(=O)CCC2CCCCC2)CS(=O)C3)cc1 (stereo unspecified) | 80.4% (active)
13 | CCOC(=O)c1ccc(NC(=O)CSc2nnc(COc3ccccc3OC)n2C)cc1 | 38.9%
14 | O=S(=O)(c1cnccc1N1CCN(/N=C/c2ccc(Br)cc2)CC1)N1CCCCC1 | -12%
15 | CC(NC(=O)c1ccc(Cl)cc1)C(=O)N1CCCCC1 (stereo unspecified) | 77.5% (active)
16 | O=C(Nc1nnc(CCc2ccccc2)s1)C1CCCO1 (stereo unspecified) | 15.6%

Row | Compound | inhibition
17 | CCn1c(NCCc2ccc(OC)c(OC)c2)nc2c1c(=O)n(C)c(=O)n2C | 1.8%
18 | CC1=CC(C)(C)N(C(=O)CSc2nnc(-c3ccccc3)o2)c2ccc(C)cc21 | 25.2%
19 | C=CCn1c2ccccc2c2nnc(SC(CC)C(=O)Nc3nc(C)c(C(=O)OCC)s3)nc21 (stereo unspecified) | 48.6%
20 | O=C(Nc1ccon1)c1sc2ccccc2c1Cl | 1.4%
21 | COc1ccc2nc(NC3=NCN(CC4CCCO4)CN3)nc(C)c2c1 (stereo unspecified) | 2%
22 | CNC(=O)c1nnc(Cc2ccc(Cl)cc2)o1 | 45.2%
23 | O=c1cc(Cn2nnc(-c3ccc(Cl)cc3)n2)nc2sccn12 | 65.5% (active)
24 | COc1ccccc1C(=O)NN1C(=O)C2C3C=CC(O3)C2C1=O (stereo unspecified) | -6.1%
25 | CC(C)(C)NS(=O)(=O)c1ccc(NC(=O)NC2CCCCC2)cc1 | 8%
26 | Cc1ccc(S(=O)(=O)NCC(=O)N(CC(=O)NC2CCCCC2)Cc2ccco2)cc1 | 15.5%
27 | CCOc1ccc(C(=O)NCCCN2CCCC2=O)cc1 | 15.8%
28 | Cn1nnc(NC(=O)CSc2ncn[nH]2)n1 | -2%
29 | CSc1nc(N(C)NC(=O)c2cccc(C)c2)c2ccccc2n1 | 77% (active)
30 | CCCOc1ccccc1C1CC(=O)Nc2cc3c(cc21)OCO3 (stereo unspecified) | 99.3% (active)
31 | COc1ccc(CNC(=O)CCn2cccc2)cc1 | 35%
